The campaign covered roughly 16,000 compounds. About 4,000 (25%) were called active. Inconclusive results (about 26%) are left out. Only a sample is shown. Values without a mark were called inactive. The call rests on the fitted dose curve; in most records, active means well fitted curve in the direction sought with a large enough effect; inconclusive means small, poorly fitted or top-dose-only effect, or effect the other way; inactive means no such curve, though single readings can be large or run the other way.
On the % scale 0 is the no-effect control and ±100 the full control effect.

The experiment deals with Cytochrome P450 2C9 (Homo sapiens) (UniProt P11712). As to the kind of experiment: Cytochrome panel assay with activity outcomes. To be noted: recombinant CYP, pro-luciferin dealkylation, luminescence, p450-cyp2c9; series mostly up to 57.1 µM; activity, negative = inhibition: at the top concentration.
Sequence of Cytochrome P450 2C9 (Homo sapiens) (P11712 whole entry, looked up): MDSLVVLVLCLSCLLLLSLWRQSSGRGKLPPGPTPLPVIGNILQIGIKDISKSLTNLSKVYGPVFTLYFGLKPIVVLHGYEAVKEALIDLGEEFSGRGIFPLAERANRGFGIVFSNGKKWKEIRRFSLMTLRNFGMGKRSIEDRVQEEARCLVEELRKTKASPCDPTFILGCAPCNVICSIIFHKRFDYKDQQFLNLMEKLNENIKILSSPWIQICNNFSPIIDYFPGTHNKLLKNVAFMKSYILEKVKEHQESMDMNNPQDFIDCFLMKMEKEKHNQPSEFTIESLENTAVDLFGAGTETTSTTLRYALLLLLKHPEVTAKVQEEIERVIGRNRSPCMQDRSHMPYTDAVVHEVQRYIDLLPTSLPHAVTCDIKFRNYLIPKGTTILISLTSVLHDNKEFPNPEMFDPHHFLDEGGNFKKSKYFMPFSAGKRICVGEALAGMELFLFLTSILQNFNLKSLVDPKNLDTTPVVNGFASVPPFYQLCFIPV
`CO[C@@H]1COC(=O)[C@H](CCSC)NC(=O)C/C=C\[C@@H](C)COC(=O)[C@@H]2CCCN2C(=O)C/C=C\[C@H]1C`: the activity, negative = inhibition was 13.2% [at 11.4 µM]. `O=[N+]([O-])c1nccn1C[C@H](O)CN1CCCCC1`: the “activity, negative = inhibition” value was 0.319% [at 11.4 µM].

Take `CCC(=O)Nc1ccc(C(=O)NNC(=O)c2cccs2)cc1`: the “activity, negative = inhibition” value was 11.9%. A word on the AC50: it is the concentration at which the activity in the assay is half-maximal. Take `CS[C@@H](CC(=O)O)C(=O)O`: the activity, negative = inhibition was -8.91% [at 11.4 µM].

Turning to `Cc1ccc(S(=O)(=O)CC#CCOC(=O)c2ccc([N+](=O)[O-])cc2)cc1`, the AC50 is 5.62 µM (active). Consider `NNC(=O)CNC(c1ccccc1)c1cc(Br)ccc1NC(=O)c1ccccc1Br` (stereo not drawn), for which the AC50 is 3.16 µM (active). `CC[C@](N)(CCC(=O)O)C(=O)O`: the “activity, negative = inhibition” value is 15%.

With `O=C(Nc1cc2ccccc2oc1=O)C1CCCCC1`, the “activity, negative = inhibition” value is -15.2%. Take `O=C1c2cccc3c(Nc4ccccc4Cl)c([N+](=O)[O-])cc(c23)C(=O)N1CCO`: the AC50 was 2.82 µM (active). Still for that read-out and setting: for `COc1ccc(OC)c2[nH]c(=O)c(CCNC(=O)c3ccc(S(=O)(=O)N4CCCC4)cc3)cc12` the value was 11.2 µM (active).

As for `Cc1ccc(NC(=S)N2CCN(CCN3C(=O)c4cccc5cccc(c45)C3=O)CC2)cc1`, the AC50 was 6.31 µM (active). Same read-out and setting: then `COc1cccc2c(=O)c(C(=O)NCc3cccs3)c[nH]c12`, with 6.31 µM (active); and `O=S(=O)(O)c1cc(O)c2c(N=Cc3ccccc3O)cc(S(=O)(=O)O)cc2c1`, with 3.16 µM (active).

Take `Cc1noc(C)c1C(=O)N1CCC2(CC1)CN(c1ccccc1)C2`: the “activity, negative = inhibition” value is 1.9%. On the same count and under the same terms, then `CC(=O)Nc1ccc(N2CCCCC2)cc1`, with -0.405%; and `Clc1ccccc1-c1nc(-n2ccnc2)c2ccccc2n1`, with -16.4% [at 2.29 µM]. As to `CCOc1ccc2[nH]c(=O)c(CN(CCc3ccccc3)C(=O)N3CCCC3)cc2c1`, the AC50 is 7.94 µM (active). As to `COc1ccc(C2/C(=C(/O)c3ccc4c(c3)CC(C)O4)C(=O)C(=O)N2CCN2CCOCC2)cc1` (stereo not drawn), the “activity, negative = inhibition” value was -36.8%. As for `COc1cc(N=c2ssnc2Cl)cc(OC)c1OC`, the AC50 is 6.31 µM (active).

For `O=C(Cn1c(-c2cscn2)nc2ccccc21)Nc1cc(F)ccc1F`, the AC50 was 15.8 µM (active). As to `COC(=O)[C@@H]1CC[C@H](C)[C@@H](c2ccc(C)cc2)N1C(=O)c1ccc(/C=N\OC[C@@H]2O[C@H](c3ccccc3)C=C[C@@H]2Oc2ccc(OC)cc2)cc1`, the “activity, negative = inhibition” value is -16.2% [at 11.4 µM]. Still for that read-out and setting: then `CC(C)=CCC/C(C)=C/CO/N=C1/C[C@@H](O)[C@@H](O)[C@@H]2[C@H]3C(=O)N(c4ccc(F)cc4F)C(=O)[C@@H]3CC[C@H]12`, with 18.9% [at 11.4 µM]; and `COc1cccc(NC(=O)CSc2nnc(CN3CCOCC3)n2C)c1`, with -27.8%. `CCc1nnc(NC(=O)c2c(C)nn(-c3ccccc3)c2Cl)s1`: the AC50 is 8.91 µM (active). As for `O=c1c(-c2ccccc2)nc2cnc(N3CCNCC3)nc2n1-c1ccccc1`, the “activity, negative = inhibition” value was -22%. Regarding `NC(=O)C1(N2CCCCC2)CCN(C(=O)c2cccn3c(=O)c4cc(Cl)ccc4nc23)CC1`, the AC50 was 3.98 µM (active). Take `COc1ccc(Cc2c(N)nc(N)nc2N)cc1`: the “activity, negative = inhibition” value is 11.5%. In the case of `CC(C)(C)c1cc2cccnc2n1Cc1cccc(F)c1`, the “activity, negative = inhibition” value is -28%. With `COC(=O)N1CCC2(CCCN(C(c3ccccc3)c3ccccc3)C2)CC1`, the AC50 was 31.6 µM (active). On the same count and under the same terms, then `CCCC1S/C(=N/N=C/c2ccc(OC)cc2)N(Cc2ccc(OC)cc2)C1=O` (stereo not drawn), with 15.8 µM (active).

With `CCOC(=O)c1cc2c(C(F)(F)F)cc(-c3ccccc3)nc2o1`, the AC50 is 2.24 µM (active).

Consider `CNCCNS(=O)(=O)c1cccc2cnccc12`, for which the “activity, negative = inhibition” value was -29.4%. Regarding `CCOC(=O)C1CCN(Cc2cnc(Oc3ccc(OC)cc3)s2)CC1`, the AC50 was 10 µM (active). Regarding `Cc1c(Br)c([N+](=O)[O-])nn1C(C)C(=O)Nc1nccs1` (stereo not drawn), the AC50 was 3.55 µM (active).

On to `COc1ccc(-n2cccc2C=O)cc1OC`, for which the “activity, negative = inhibition” value is -8.44%. For the compound `CN(C)C(=O)c1ccc(-c2nc(Nc3ccc(F)cc3)c3ccccc3n2)cc1`, the activity, negative = inhibition was -11.1% [at 2.29 µM]. On the same count and under the same terms, for `Nc1ncnc2c1ncn2C[C@@H](O)C(=O)O` the value was -0.945% [at 11.4 µM]. The same measure, in the same setting: then `COC(=O)[C@@H]1C[C@H]1[C@@H](NC(=O)c1cccnc1)c1ccccc1`, with -17.5%. With `Cc1cc(C(F)F)n2nc(C(=O)Nc3cccnc3Cl)nc2n1`, the “activity, negative = inhibition” value is -21.3%. On the same count and under the same terms, then `CCOC(=O)C1CCCN(C(=O)CCCOc2cc(=O)n(C)c3ccccc23)C1` (stereo not drawn), with 73.9%. Consider `CC(=O)N(/N=C1\Sc2ccccc2C1=O)c1ccccc1`, for which the “activity, negative = inhibition” value is -1.76%. In the case of `CN(C)CCn1nnnc1SCC1=C(C(=O)O)N2C(=O)[C@@H](NC(=O)Cc3csc(N)n3)[C@@H]2SC1`, the activity, negative = inhibition is -7.71% [at 25.6 µM]. The same measure, in the same setting: then `CC1CCN(CC(=O)N2c3ccccc3Sc3cc4ccccc4cc32)CC1`, with -17.9% [at 11.4 µM]. For the compound `O=c1c(-c2ccc(Cl)cc2)nc2cncnc2n1Cc1ccccc1Cl`, the “activity, negative = inhibition” value is -22.7%. As for `O=C(c1cc(C(F)(F)F)cc(C(F)(F)F)c1)N1CCC2(CCCN(Cc3nccs3)C2)CC1`, the “activity, negative = inhibition” value is 29.9%. As to `FC(F)(F)c1ccccc1-n1ccnc1`, the “activity, negative = inhibition” value is -3.84%. As for `O=C(O)[C@H](/C=C\c1ccccc1)c1ccccc1`, the activity, negative = inhibition is -17.8% [at 11.4 µM]. Turning to `CCCC[C@@H]1C[C@H]1C(NC(=O)c1ccccc1)c1ccccc1C(F)(F)F` (stereo partly drawn), the AC50 is 1.26 µM (active).

Source of the values: PubChem BioAssay AID1851 (National Center for Advancing Translational Sciences (NCATS), 2009).
